Holding throughout (experiment): DAPPL (digital affinity profiling via proximity ligation, sequencing); 10 mM Tris-HCl pH 7.5, 50 mM NaCl, 1 mM DTT, 4% glycerol, room temperature, 30 min; GST-TFs on glutathione beads, 16-mer random dsDNA library, 0.1% formaldehyde crosslink after washing; high values mean tight binding
Test [1] deals with T1, FEV (Homo sapiens, UniProt Q99581 1-238).
T1 sequence: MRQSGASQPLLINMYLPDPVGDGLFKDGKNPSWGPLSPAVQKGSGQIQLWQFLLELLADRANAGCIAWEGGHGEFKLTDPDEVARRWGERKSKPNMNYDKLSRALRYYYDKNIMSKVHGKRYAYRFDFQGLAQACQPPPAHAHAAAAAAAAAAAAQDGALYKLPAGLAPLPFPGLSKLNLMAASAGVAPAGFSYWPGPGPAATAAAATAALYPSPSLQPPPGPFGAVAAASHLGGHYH
Conditions: protein: recombinant; tags: N-terminal GST; dsDNA, one strand shown. Put shortly: (§1)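 Pools were built from human transcription factors expressed in yeast as GST fusions, captured on glutathione beads and DNA-barcoded, along with a tag-only sample. Incubation with 200 nmole of a 16-mer random double-stranded DNA library lasted 30 min at room temperature in Tris/NaCl/DTT/glycerol buffer, and was followed by washing, 0.1% formaldehyde crosslinking, proximity ligation, PCR amplification and Illumina NextSeq500 sequencing. Binding signal is the quotient of each hexamer's read frequency for a factor and its frequency for the tag-only sample.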

Test [2] deals with ETV5 (Homo sapiens, UniProt P41161 1-510). Conditions: protein: recombinant; tags: N-terminal GST; dsDNA, one strand shown. Put shortly: as §1
Test [3] has as its target HSF1 (Homo sapiens, UniProt Q00613 1-529). Conditions: protein: recombinant; tags: N-terminal GST; chain copies: 3; dsDNA, one strand shown. Put shortly: as §1
The target in test [4] is T2, SPIC (Homo sapiens, UniProt Q8N5J4 1-248).
T2 sequence: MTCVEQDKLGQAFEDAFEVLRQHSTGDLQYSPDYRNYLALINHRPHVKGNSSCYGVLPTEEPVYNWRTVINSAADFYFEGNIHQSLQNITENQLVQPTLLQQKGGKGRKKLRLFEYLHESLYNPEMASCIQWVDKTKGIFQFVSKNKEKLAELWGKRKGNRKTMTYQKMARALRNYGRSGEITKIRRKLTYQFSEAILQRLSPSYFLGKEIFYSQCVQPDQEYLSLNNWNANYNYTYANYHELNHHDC
Conditions: protein: recombinant; tags: N-terminal GST; dsDNA, one strand shown. Put shortly:
as §1

Test [5] has as its target ELF4 (Homo sapiens, UniProt Q99607 1-663). Conditions: protein: recombinant; tags: N-terminal GST; dsDNA, one strand shown. Put shortly:
as §1

The target in test [6] is T3, ELK4 (Homo sapiens, UniProt P28324-2 1-405).
T3 sequence: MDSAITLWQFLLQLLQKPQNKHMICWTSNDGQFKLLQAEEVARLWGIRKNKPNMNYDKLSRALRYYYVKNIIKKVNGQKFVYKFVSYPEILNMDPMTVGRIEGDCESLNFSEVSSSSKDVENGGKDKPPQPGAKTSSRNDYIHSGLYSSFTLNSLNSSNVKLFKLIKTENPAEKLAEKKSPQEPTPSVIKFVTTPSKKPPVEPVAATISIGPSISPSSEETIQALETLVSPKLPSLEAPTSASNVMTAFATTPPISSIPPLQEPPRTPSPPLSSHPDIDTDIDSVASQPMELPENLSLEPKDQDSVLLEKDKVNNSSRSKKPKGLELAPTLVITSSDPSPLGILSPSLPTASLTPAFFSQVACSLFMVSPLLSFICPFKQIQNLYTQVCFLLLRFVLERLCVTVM
Conditions: protein: recombinant; tags: N-terminal GST; dsDNA, one strand shown. Put shortly:
as §1

Test [7] concerns the target T4, ETV2 (Homo sapiens, UniProt O00321 1-342).
T4 sequence: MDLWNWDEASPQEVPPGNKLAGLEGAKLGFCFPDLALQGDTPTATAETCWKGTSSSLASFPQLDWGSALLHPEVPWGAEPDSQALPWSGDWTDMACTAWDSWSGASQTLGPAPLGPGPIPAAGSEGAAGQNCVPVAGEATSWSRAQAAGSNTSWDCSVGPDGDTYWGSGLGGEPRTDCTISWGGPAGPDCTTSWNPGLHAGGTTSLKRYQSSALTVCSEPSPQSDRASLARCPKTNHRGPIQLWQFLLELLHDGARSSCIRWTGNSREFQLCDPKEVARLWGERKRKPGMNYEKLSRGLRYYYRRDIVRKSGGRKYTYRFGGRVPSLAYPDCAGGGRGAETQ
Conditions: protein: recombinant; tags: N-terminal GST; dsDNA, one strand shown. Put shortly:
as §1

The target of test [8] is T5, ELF3 (Homo sapiens, UniProt P78545 1-371).
T5 sequence: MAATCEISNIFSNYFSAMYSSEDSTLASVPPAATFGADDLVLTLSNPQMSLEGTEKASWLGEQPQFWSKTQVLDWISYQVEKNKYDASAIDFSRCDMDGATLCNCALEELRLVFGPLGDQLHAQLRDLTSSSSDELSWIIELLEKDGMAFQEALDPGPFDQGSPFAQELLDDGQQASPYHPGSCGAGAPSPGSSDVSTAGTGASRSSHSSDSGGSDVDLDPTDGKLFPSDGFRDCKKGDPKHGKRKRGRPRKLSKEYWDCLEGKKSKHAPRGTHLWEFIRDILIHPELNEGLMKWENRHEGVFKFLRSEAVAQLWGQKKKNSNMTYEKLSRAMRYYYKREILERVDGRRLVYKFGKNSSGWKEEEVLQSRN
Conditions: protein: recombinant; tags: N-terminal GST; dsDNA, one strand shown. Put shortly:
as §1

Test [9] has as its target CRX (Homo sapiens, UniProt O43186 1-299). Conditions: protein: recombinant; tags: N-terminal GST; dsDNA, one strand shown. Put shortly: as §1
Test [10] concerns the target ETV1 (Homo sapiens, UniProt P50549 1-477). Conditions: protein: recombinant; tags: N-terminal GST; dsDNA, one strand shown. Put shortly: as §1
The target in test [11] is T6, ERF (Homo sapiens, UniProt P50548 1-548).
T6 sequence: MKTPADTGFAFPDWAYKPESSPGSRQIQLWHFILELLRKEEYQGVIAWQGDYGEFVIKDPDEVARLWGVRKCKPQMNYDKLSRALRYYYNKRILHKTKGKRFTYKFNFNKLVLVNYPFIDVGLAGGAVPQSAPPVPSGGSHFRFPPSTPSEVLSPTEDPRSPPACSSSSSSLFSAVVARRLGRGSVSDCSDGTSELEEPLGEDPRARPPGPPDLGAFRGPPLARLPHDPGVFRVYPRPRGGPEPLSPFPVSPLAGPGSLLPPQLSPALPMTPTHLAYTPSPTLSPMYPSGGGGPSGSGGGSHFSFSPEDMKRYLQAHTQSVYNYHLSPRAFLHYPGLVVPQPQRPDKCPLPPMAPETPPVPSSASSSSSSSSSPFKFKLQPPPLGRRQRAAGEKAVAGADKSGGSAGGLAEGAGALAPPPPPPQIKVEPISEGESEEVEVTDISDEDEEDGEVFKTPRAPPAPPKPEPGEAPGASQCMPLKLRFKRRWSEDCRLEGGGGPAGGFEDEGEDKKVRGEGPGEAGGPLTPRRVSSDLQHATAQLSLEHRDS
Conditions: protein: recombinant; tags: N-terminal GST; dsDNA, one strand shown. Put shortly: as §1

Test [12] concerns the target T7, ETV3L (Homo sapiens, UniProt Q6ZN32 1-361).
T7 sequence: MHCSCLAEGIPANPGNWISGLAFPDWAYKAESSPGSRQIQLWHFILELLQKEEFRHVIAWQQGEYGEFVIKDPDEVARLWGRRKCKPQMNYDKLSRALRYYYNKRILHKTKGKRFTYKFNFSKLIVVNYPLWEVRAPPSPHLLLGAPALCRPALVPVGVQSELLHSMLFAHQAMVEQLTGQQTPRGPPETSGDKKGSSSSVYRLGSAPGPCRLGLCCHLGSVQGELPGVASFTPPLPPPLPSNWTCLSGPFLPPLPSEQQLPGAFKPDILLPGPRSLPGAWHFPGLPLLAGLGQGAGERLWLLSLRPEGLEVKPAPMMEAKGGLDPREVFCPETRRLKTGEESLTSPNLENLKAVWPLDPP
Conditions: protein: recombinant; tags: N-terminal GST; dsDNA, one strand shown. Put shortly: as §1

Test [13] concerns the target T8, ETS2 (Homo sapiens, UniProt P15036 1-469).
T8 sequence: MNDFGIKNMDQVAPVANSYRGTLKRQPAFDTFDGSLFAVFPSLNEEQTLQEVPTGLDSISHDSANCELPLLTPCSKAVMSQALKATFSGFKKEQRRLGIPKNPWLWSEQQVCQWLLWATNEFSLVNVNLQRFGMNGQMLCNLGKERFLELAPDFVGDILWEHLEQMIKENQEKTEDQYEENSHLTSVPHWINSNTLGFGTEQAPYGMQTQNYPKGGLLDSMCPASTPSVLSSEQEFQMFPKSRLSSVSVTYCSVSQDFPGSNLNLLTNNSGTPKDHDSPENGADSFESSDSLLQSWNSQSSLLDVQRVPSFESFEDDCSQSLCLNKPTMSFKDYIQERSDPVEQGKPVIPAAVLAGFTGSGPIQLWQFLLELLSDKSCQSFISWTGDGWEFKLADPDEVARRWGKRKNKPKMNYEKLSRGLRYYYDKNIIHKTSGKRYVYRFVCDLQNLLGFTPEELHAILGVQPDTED
Conditions: protein: recombinant; tags: N-terminal GST; dsDNA, one strand shown. Put shortly: as §1

Test [14] addresses T9, SPDEF (Homo sapiens, UniProt O95238 1-335).
T9 sequence: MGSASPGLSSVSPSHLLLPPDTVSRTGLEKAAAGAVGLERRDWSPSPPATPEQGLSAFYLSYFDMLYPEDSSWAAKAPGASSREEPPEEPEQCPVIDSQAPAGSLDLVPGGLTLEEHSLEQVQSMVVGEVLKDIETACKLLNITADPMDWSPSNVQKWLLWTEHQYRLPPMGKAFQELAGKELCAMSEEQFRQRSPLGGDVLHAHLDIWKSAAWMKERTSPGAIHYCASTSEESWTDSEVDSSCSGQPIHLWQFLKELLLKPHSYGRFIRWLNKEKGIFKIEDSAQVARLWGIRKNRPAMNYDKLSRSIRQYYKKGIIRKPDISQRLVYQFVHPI
Conditions: protein: recombinant; tags: N-terminal GST; dsDNA, one strand shown. Put shortly:
as §1

For test [15], the target named is T10, ETV7 (Homo sapiens, UniProt Q9Y603 1-341).
T10 sequence: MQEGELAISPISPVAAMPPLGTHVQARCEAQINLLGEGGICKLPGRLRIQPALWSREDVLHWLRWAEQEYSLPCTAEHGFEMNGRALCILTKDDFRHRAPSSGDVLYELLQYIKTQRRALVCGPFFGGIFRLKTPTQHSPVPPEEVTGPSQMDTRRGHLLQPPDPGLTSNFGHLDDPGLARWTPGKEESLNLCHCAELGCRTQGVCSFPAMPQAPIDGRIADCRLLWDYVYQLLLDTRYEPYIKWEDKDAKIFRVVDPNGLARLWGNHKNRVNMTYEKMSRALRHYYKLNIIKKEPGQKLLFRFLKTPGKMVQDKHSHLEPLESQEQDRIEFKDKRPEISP
Conditions: protein: recombinant; tags: N-terminal GST; dsDNA, one strand shown. Put shortly:
as §1

In test [16] the target is T11, ELF5 (Homo sapiens, UniProt Q9UKW6-2 1-255).
T11 sequence: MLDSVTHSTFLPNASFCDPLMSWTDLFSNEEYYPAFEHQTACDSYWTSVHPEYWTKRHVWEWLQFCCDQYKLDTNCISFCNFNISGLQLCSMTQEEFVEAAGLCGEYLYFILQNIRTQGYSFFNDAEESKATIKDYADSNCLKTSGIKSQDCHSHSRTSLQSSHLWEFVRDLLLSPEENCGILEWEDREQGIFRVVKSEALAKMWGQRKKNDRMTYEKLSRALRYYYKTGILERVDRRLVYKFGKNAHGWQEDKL
Conditions: protein: recombinant; tags: N-terminal GST; dsDNA, one strand shown. Put shortly: as §1

Test [17] has as its target T12, ETV3 (Homo sapiens, UniProt P41162-2 1-143).
T12 sequence: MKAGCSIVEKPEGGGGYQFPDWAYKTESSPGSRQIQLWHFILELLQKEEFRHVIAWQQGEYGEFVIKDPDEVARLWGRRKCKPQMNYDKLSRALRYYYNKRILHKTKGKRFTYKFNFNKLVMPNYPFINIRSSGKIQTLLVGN
Conditions: protein: recombinant; tags: N-terminal GST; dsDNA, one strand shown. Put shortly: as §1

Test [18] concerns the target ETV6 (Homo sapiens, UniProt P41212 1-452). Conditions: protein: recombinant; tags: N-terminal GST; dsDNA, one strand shown. Put shortly: as §1

Our source for the binding signal values is article PMC7862700, “An all-to-all approach to the identification of sequence-specific readers for epigenetic DNA modifications on cytosine”.

Chain of ELF4 (Q99607 whole entry): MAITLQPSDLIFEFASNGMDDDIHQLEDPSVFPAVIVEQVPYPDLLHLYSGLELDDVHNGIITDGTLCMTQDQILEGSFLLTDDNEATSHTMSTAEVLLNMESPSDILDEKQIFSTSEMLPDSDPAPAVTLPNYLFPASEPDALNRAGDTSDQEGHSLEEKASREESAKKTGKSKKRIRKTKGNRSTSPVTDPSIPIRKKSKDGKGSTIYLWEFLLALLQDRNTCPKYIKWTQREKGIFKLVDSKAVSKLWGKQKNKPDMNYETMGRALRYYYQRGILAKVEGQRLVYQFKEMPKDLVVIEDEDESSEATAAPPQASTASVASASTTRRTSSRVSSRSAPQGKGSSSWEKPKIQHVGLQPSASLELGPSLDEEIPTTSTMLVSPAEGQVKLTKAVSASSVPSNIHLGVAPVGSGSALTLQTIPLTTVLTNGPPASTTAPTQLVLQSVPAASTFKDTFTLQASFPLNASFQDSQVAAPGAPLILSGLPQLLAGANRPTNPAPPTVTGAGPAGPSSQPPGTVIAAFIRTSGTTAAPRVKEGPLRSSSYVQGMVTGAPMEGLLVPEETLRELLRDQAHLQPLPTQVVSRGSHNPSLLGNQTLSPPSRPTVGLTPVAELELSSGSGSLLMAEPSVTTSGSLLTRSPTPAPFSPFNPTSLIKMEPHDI
Chain of HSF1 (Q00613 whole entry): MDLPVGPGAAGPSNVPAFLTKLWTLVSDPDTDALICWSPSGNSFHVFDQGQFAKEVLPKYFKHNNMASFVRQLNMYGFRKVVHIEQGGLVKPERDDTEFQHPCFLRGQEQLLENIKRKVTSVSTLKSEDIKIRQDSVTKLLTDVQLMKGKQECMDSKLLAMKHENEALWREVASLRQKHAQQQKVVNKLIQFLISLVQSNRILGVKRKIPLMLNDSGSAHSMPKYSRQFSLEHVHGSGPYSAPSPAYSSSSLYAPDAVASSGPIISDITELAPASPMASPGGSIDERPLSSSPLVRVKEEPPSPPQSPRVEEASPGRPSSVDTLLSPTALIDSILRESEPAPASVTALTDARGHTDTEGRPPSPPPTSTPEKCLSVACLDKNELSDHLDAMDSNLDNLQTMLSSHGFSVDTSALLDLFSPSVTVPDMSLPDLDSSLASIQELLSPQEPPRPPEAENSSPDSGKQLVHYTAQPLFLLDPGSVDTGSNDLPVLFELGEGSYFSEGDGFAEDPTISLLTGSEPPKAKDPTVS
Chain of ETV6 (P41212 whole entry): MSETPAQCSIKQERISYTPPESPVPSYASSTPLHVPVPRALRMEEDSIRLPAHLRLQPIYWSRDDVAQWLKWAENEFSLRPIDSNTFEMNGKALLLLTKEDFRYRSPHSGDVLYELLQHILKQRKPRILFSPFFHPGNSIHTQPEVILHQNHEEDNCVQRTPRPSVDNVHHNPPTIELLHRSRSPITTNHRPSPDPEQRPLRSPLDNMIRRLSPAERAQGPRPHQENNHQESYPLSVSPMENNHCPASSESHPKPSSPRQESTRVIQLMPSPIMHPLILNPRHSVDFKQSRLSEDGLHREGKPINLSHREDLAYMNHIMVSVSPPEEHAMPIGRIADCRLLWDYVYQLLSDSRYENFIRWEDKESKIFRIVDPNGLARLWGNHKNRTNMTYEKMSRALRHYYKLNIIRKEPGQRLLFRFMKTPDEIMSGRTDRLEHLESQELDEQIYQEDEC
Chain of CRX (O43186 whole entry): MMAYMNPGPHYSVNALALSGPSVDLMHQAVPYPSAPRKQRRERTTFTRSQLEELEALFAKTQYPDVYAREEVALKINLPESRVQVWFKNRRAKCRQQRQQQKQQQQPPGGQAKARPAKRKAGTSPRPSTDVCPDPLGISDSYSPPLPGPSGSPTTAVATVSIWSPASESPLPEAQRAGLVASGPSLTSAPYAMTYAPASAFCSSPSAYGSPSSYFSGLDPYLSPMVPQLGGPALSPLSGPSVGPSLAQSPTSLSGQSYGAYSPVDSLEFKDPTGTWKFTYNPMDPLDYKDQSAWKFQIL
Chain of ETV1 (P50549 whole entry): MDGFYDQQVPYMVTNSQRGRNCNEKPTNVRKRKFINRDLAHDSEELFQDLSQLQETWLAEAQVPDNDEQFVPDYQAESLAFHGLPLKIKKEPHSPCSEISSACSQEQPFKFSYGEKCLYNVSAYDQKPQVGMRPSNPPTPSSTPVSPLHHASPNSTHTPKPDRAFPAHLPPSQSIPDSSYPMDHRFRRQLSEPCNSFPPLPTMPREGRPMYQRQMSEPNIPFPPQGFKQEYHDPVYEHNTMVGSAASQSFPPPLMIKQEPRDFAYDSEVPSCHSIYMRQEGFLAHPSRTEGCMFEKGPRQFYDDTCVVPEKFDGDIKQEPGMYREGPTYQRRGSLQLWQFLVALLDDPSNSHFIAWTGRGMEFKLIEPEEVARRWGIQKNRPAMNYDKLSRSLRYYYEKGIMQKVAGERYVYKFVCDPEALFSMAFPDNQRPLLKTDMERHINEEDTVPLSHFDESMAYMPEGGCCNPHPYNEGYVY
Chain of ETV5 (P41161 whole entry): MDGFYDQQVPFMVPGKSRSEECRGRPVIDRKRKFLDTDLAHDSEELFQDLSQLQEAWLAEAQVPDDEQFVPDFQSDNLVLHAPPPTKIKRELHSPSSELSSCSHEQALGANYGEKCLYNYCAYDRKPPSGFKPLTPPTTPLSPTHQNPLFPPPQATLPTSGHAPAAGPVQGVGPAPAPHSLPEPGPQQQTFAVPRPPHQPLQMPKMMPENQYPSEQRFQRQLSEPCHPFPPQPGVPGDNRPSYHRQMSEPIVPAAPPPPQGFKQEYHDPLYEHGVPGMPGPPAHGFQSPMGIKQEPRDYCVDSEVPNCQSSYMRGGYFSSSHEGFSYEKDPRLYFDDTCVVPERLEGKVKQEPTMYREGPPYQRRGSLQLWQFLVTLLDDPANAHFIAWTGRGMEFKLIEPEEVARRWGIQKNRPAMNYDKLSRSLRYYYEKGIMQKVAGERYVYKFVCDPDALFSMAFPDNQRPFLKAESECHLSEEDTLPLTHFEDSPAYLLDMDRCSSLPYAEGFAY

In the case of CCTAAA, the binding signal in [1] was 1.27 fold enrichment (6-mer frequency, TF over GST control); in test [2], 1.33 fold enrichment (6-mer frequency, TF over GST control); in test [3], 1.37 fold enrichment (6-mer frequency, TF over GST control); in [4], 1.32 fold enrichment (6-mer frequency, TF over GST control); in test [5] it was 1.35 fold enrichment (6-mer frequency, TF over GST control); in test [6], 1.29 fold enrichment (6-mer frequency, TF over GST control). Also, the binding signal is 1.25 fold enrichment (6-mer frequency, TF over GST control) in test [7]; 1.4 fold enrichment (6-mer frequency, TF over GST control) in test [8]; 1.61 fold enrichment (6-mer frequency, TF over GST control) in test [9]; 1.31 fold enrichment (6-mer frequency, TF over GST control) in test [10]; 1.4 fold enrichment (6-mer frequency, TF over GST control) in test [11]; 1.32 fold enrichment (6-mer frequency, TF over GST control) in [12]. In addition, the binding signal in [13] was 1.33 fold enrichment (6-mer frequency, TF over GST control); in test [14] it was 1.32 fold enrichment (6-mer frequency, TF over GST control); in test [15], 1.34 fold enrichment (6-mer frequency, TF over GST control); in [16], 1.27 fold enrichment (6-mer frequency, TF over GST control); in [17] it was 1.28 fold enrichment (6-mer frequency, TF over GST control); in test [18], 1.25 fold enrichment (6-mer frequency, TF over GST control).
